Measured values as given in PubChem BioAssay.
Calls of active or inactive are those of the source.

Key:
Albumin (Bos taurus) = Albumin (Bos taurus) (UniProt P02769); test: bovine serum albumin binders on microarray, profiling panel, artefact control for SMM control protein annotation, biochemical, small-molecule microarray, Alexa647 label, 635/667 nm fluorescence (AID 1118); conditions: BSA-A647 binding, fluorescence 635 nm, higher = more signal;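 further: score merges 667 nm emission intensity and signal-to-noise per printed compound spot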
[1] = small-molecule microarray binders of probe aXIP, primary screen, biochemical, NeuroSMM set, 635/667 nm fluorescence (AID 1119); conditions: higher = more signal, called active from +8 up or from −8 down;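 further: probe is the protein aXip251-270 applied at 1 µg/mL to compound-printed slides; binding of probe to printed compounds measured as 667 nm fluorescence plus signal to noise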
[2] = small-molecule binders of probe aNOTCH3, primary screen, biochemical, small-molecule microarray, 635/667 nm fluorescence (AID 1120); conditions: higher = more signal;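 further: probe is a biotin-tagged antibody raised against NOTCH3 rather than NOTCH3 protein; score merges spot fluorescence near 667 nm with spot signal to noise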
[3] = small-molecule binders of probe aNOTCH2, primary screen, biochemical, small-molecule microarray, 635/667 nm fluorescence (AID 1121); conditions: higher = more signal;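 further: score merges feature fluorescence read at 667 nm with its signal to noise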
[4] = biological target: Carbonic anhydrase 2 (Homo sapiens) (UniProt P00918); test: CAII small-molecule binders, profiling panel, biochemical, small-molecule microarray, Alexa647-labelled CAII (AID 1122); conditions: CAII-A647 binding fluorescence, higher = more signal
[5] = COS7 lysate on small-molecule microarray, probe aHis, 635 nm (AID 1123); conditions: COS7 cell lysate, fluorescence, higher = more signal;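 further: z-score combines 667nm fluorescence intensity with signal-to-noise per printed compound spot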
[6] = compound binding in COS7 lysate, probe aLAP1, primary screen, cell lysate, small-molecule microarray (AID 1124); conditions: probe aLAP1, fluorescence, higher = more signal;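 further: lysate comes from COS7 cells expressing LAP1 and is applied at 0.3 µg/mL; score merges spot fluorescence near 667 nm with signal-to-noise over triplicate slides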
Sam68 (KHDRBS1) = test: Sam68 small-molecule binders, primary screen, biochemical, small-molecule microarray, 635 nm fluorescence (AID 1125); conditions: small-molecule microarray binding, higher = more signal;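 further: score merges 667 nm channel intensity with signal to noise over triplicate slides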
[7] = test system: Chordin-like protein 2 (CHRDL2); test: CHRDL2 small-molecule binders, primary screen, biochemical, small-molecule microarray, 635 nm fluorescence (AID 1126); conditions: small-molecule microarray binding, fluorescence 635 nm; higher = more signal;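 further: printed compound slides probed with Chrdl2 protein at 4 µg/mL for 1 h at 4 C; score merges 667 nm emission intensity with signal to noise over three replicate slides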
[8] = biological target: Concanavalin-A (Canavalia ensiformis) (UniProt P02866); test: ConA small-molecule binders, primary screen, artefact control for SMM control protein annotation, biochemical, small-molecule microarray, Alexa647 label, 635 nm (AID 1127); conditions: ConA-A647 binding fluorescence, higher = more signal;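 further: z combines 667 nm emission intensity with signal-to-noise across three replicate slides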
[9] = anti-His antibody binders, primary screen, artefact control for SMM control protein annotation, biochemical, small-molecule microarray, 635 nm fluorescence (AID 1128); conditions: anti-His Alexa647 antibody binding, higher = more signal;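 further: score merges feature fluorescence with signal-to-noise for each printed compound spot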
[10] = test system: Human papillomavirus type 1a E7 protein (residues 1-88); test: HPV1a E7 small-molecule binders, primary screen, biochemical, small-molecule microarray, residues 1-88, 635 nm (AID 1129); conditions: small-molecule microarray binding, fluorescence 635 nm; higher = more signal
[11] = biological target: Focal adhesion kinase 1 (Homo sapiens) (UniProt Q05397); test: small-molecule microarray binders of FAK, primary screen, biochemical, 635/667 nm fluorescence, BSA, DTT (AID 1130); conditions: PTK2 binding, 635 nm fluorescence, higher = more signal;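 further: composite of spot emission at 667 nm and signal to noise over triplicate slides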
[12] = test system: Fibrinogen (Alexa647-labelled); test: fibrinogen binders on compound microarrays, profiling panel, artefact control for SMM control-protein annotation, biochemical, small-molecule microarray, 635/667 nm fluorescence (AID 1131); conditions: fibrinogen-A647 binding fluorescence, higher = more signal;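 further: z-score merges 667 nm fluorescence with per-spot signal-to-noise over triplicate slides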
[13] = biological target: Follistatin (Homo sapiens) (UniProt P19883); test: follistatin binders on small-molecule microarrays, primary screen, biochemical, small-molecule microarray, 635/667 nm fluorescence (AID 1132); conditions: FST binding, 635 nm fluorescence, higher = more signal
[14] = biological target: Fibroblast growth factor 2 (Homo sapiens) (UniProt P09038); test: FGF2 binders on small-molecule microarrays, primary screen, biochemical, small-molecule microarray, 635/667 nm fluorescence (AID 1133); conditions: small-molecule microarray binding, FGF2, fluorescence 635/667; higher = more signal
[15] = mitochondrial membrane potential change in A549 cells, profiling panel, cell-based, JC-1 fluorescence, basal, 24 h, 100 nL (AID 1138); conditions: higher = more signal;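 further: A549 lung adenocarcinoma cells under basal conditions with no added stimulus; test concentration not given here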
Lefty1 = Lefty1 binders on small-molecule microarrays, primary screen, biochemical, small-molecule microarray, 635/667 nm fluorescence (AID 1139); conditions: small-molecule microarray binding, fluorescence 635/667; higher = more signal
[16] = test system: wheat germ agglutinin (Triticum aestivum), Alexa647-labelled; test: wheat germ agglutinin binders on compound microarrays, profiling panel, artefact control for SMM control-protein annotation, biochemical, small-molecule microarray, 635/667 nm fluorescence (AID 1140); conditions: WGA-A647 binding, 635 nm fluorescence, higher = more signal;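 further: score merges 667 nm feature emission with signal to noise over triplicate slides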
[17] = biological target: Luciferin 4-monooxygenase (Photinus pyralis) (UniProt P08659); test: firefly luciferase enzyme inhibitors, primary screen, biochemical, luminescence, purified enzyme, 2006 set (AID 1141); conditions: SteadyGlo luminescence, 30 min, higher = more signal, called active from +8 up or from −8 down;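 further: cell-free assay with purified firefly luciferase at 100 ng per well in PBS; test concentration not given here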
Sequence of Luciferin 4-monooxygenase (Photinus pyralis) (P08659 whole entry, looked up): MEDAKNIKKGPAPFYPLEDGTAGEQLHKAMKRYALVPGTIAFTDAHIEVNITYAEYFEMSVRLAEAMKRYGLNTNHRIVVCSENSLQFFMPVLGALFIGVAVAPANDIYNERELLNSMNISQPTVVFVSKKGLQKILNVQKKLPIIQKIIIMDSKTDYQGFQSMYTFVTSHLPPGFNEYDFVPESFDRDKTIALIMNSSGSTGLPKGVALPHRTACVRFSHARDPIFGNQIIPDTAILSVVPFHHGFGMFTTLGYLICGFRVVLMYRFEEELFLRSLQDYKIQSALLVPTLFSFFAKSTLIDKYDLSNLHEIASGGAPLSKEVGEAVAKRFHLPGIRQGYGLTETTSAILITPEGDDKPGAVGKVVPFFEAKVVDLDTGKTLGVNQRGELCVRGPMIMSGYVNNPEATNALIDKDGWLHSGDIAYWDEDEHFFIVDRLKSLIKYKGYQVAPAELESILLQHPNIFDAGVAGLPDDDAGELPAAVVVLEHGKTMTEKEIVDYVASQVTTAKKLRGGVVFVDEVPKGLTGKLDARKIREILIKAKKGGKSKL

Sequence of Fibroblast growth factor 2 (Homo sapiens) (P09038 whole entry, looked up): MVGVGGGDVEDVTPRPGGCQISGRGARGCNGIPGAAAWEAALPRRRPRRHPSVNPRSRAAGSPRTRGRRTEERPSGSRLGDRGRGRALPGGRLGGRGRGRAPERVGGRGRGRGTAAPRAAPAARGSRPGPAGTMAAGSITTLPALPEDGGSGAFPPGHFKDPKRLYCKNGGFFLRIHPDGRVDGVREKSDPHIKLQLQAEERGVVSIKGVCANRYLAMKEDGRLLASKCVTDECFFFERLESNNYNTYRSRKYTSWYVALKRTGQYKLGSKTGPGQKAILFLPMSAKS
Sequence of Concanavalin-A (Canavalia ensiformis) (P02866 whole entry, looked up): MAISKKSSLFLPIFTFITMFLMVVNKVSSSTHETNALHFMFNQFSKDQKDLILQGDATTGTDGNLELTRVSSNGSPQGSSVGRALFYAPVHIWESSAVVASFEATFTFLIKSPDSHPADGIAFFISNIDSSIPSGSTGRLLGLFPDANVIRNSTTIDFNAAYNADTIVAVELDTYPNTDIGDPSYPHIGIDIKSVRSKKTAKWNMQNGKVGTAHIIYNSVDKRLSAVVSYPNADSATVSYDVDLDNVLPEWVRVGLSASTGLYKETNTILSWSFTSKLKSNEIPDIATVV
Sequence of Focal adhesion kinase 1 (Homo sapiens) (Q05397 whole entry, looked up): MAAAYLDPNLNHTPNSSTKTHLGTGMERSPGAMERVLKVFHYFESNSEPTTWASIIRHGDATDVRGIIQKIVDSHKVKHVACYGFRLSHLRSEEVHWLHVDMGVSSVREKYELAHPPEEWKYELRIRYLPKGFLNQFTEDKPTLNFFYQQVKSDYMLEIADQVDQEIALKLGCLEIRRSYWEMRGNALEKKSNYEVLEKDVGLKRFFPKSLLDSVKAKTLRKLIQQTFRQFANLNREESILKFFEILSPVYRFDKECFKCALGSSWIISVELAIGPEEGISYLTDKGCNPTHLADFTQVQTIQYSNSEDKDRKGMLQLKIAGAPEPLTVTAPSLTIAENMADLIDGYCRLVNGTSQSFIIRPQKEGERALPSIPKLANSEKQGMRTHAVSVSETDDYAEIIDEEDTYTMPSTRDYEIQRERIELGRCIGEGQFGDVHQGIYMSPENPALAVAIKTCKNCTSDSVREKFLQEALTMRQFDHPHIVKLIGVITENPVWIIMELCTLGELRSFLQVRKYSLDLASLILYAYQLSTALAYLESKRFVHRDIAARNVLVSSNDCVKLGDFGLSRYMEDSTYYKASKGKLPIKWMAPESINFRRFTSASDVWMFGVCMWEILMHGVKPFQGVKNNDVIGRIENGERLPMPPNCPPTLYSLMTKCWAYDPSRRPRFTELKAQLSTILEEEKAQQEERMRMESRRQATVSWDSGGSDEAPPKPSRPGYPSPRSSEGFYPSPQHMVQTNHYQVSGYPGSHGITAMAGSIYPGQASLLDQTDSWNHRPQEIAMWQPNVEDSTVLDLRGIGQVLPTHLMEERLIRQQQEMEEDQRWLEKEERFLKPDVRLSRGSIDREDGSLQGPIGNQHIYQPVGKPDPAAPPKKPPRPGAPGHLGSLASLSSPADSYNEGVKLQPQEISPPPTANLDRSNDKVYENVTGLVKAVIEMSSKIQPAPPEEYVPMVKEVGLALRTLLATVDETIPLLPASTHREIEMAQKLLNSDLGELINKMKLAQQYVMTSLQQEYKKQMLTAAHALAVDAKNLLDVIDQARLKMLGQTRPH
Sequence of Albumin (Bos taurus) (P02769 whole entry, looked up): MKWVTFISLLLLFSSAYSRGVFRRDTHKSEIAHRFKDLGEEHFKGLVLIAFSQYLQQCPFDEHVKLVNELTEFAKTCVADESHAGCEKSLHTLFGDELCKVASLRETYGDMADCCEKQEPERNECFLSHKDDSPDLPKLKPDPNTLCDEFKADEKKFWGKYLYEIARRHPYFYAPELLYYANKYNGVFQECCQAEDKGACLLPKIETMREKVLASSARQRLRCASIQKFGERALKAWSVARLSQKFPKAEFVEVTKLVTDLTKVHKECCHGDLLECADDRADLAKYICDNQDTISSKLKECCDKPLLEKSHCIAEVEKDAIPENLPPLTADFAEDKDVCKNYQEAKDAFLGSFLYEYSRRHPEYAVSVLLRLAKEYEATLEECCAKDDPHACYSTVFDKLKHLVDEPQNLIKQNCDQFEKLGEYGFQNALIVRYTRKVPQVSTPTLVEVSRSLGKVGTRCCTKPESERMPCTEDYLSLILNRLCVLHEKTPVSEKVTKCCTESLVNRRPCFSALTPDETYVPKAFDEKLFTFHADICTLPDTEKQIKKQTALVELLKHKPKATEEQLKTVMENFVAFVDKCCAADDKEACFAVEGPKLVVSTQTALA
Sequence of Follistatin (Homo sapiens) (P19883 whole entry, looked up): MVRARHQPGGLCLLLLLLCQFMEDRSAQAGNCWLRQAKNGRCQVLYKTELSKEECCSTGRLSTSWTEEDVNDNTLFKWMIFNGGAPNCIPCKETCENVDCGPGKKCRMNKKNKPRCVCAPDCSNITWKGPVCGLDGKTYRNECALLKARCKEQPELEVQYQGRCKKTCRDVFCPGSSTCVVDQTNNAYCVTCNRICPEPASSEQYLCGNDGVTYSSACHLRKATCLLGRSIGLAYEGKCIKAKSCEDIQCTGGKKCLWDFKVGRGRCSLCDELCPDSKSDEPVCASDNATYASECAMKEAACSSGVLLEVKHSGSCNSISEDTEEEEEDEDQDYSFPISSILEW

[N-]=[N+]=Nc1ccccc1[C@H]1OC(c2ccc(OCCCO)cc2)=N[C@@]1(Cc1ccccc1)C(N)=O
composite z-score (Albumin (Bos taurus)): 0.869
composite Z-score [1]: 0.382 (inactive)
composite z-score [2]: 0.416
composite z-score [3]: 0.0521
composite z-score [4]: 0.623
composite z-score [5]: 0.798
composite z-score [6]: 0.577
composite z-score (Sam68 (KHDRBS1)): 1.31
composite z-score [7]: -0.751
composite z-score [8]: 1.16
composite z-score [9]: 2.59
composite z-score [10]: 1.21
composite z-score [11]: 0.0957
composite z-score [12]: 0.997
composite z-score [13]: 1.32
composite z-score [14]: 0.479
z-score [15]: 1.5
composite z-score (Lefty1): 0.97
composite z-score [16]: 1.37
z-score [17]: -12.6 (active)

COC(=O)C1=CC(c2ccc(CO)cc2)=CC(c2cccs2)N(C)C=C1C(=O)OC (stereo not given)
composite z-score (Albumin (Bos taurus)): 0.208
composite Z-score [1]: 0.875 (inactive)
composite z-score [2]: -0.0023
composite z-score [3]: -0.14
composite z-score [4]: 0.589
composite z-score [5]: 2
composite z-score [6]: 0.387
composite z-score (Sam68 (KHDRBS1)): 0.494
composite z-score [7]: -1.14
composite z-score [8]: 0.494
composite z-score [9]: 1.48
composite z-score [10]: -0.351
composite z-score [11]: 1.18
composite z-score [12]: -0.141
composite z-score [13]: 0.23
composite z-score [14]: -0.485
z-score [15]: 1.08
composite z-score (Lefty1): -0.116
composite z-score [16]: 0.84
z-score [17]: -0.822 (inactive)

C[N+](C)(C)CCCCNC(=O)[C@@H]1C[C@@H]2C(=O)NCC(=O)N2[C@@H]1c1cccc(OCCO)c1
composite z-score (Albumin (Bos taurus)): -0.656
composite Z-score [1]: 0.617 (inactive)
composite z-score [2]: 0.0297
composite z-score [3]: -0.19
composite z-score [4]: 0.434
composite z-score [5]: 2.15
composite z-score [6]: 1.27
composite z-score (Sam68 (KHDRBS1)): 0.781
composite z-score [7]: 1.29
composite z-score [8]: 1.14
composite z-score [9]: 2.59
composite z-score [10]: 1.15
composite z-score [11]: -0.421
composite z-score [12]: 0.78
composite z-score [13]: 1.49
composite z-score [14]: 1.94
z-score [15]: 1.87
composite z-score (Lefty1): 1.6
composite z-score [16]: 1.02
z-score [17]: -1.9 (inactive)
